From PubChem BioAssay AID602333 (Sanford-Burnham Center for Chemical Genomics, 2012)
Screen size: about 1,900 compounds; about 240 (13%) were called active. Only a selection was taken, and actives are over-represented in it overall. Values without a mark were called inactive.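 How the source made its calls: active means mean inhibition at least 40% at 20 µM, or signal 3 deviations below plate average, so some actives read negative; inactive means the rest.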

What follows are compounds tested against Prothrombin (Bos taurus) (UniProt P00735) (assay: blocking of thrombin cleavage of Ub4 substrate – biochemical, fluorescence polarization, single concentration, counter-screen for Rpn11 inhibitor project, confirmation (AID 602333;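 further: plate controls were thrombin with DMSO for no effect and buffer wells lacking thrombin for full effect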)). Conditions: bovine thrombin cleavage of Ub4-pepOG, at 20 µM, stronger effect = higher value.
Chain of Prothrombin (Bos taurus) (P00735 whole entry, looked up): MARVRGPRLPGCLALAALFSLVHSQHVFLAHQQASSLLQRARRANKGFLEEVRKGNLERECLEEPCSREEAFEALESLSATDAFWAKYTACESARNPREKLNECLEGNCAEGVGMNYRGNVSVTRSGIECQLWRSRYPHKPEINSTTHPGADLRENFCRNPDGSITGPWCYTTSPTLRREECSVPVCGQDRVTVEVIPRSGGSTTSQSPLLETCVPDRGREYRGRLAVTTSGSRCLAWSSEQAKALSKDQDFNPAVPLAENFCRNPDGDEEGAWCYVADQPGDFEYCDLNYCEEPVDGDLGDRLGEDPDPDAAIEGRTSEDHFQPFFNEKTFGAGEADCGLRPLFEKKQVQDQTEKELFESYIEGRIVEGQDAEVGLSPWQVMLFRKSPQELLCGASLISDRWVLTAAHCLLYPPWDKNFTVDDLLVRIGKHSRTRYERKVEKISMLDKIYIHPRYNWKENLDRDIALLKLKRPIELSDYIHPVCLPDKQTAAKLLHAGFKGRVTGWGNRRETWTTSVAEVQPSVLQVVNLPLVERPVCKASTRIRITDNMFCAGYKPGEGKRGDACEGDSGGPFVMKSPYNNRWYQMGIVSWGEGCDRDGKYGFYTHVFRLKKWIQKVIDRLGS

| SMILES | inhibition |
| --- | --- |
| O=c1[nH]c(=O)n(Cc2ccccc2)c(O)c1/C=N/Nc1c(F)c(F)c(F)c(F)c1F | 12.8% |
| Cc1cccc(N2C(=O)NC(=O)/C(=C\c3cnn(-c4ccccc4)c3)C2=O)c1 | 6.14% |
| CCN1C(=O)C(=Cc2c(C)n(CC(=O)NCC3CCCO3)c3ccccc23)C(=O)N(CC)C1=S (stereo not drawn) | 53.3% (active) |
